# Bioassay records as filed in PubChem BioAssay.
# Tb PYK inh = inhibitors of Trypanosoma brucei pyruvate kinase. TbPYK enzyme, Kinase-Glo Plus ATP luminescence, 45 min. Potency, µM (titrated, usually from 76.8 µM), most hits filed as inhibitors. Q57TT1. 0.12% of 410,000 active; also: nearly all actives have a fitted effect of over 50% in size
#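 Quantitative HTS: titrated library compounds versus trypanosomal pyruvate kinase in TEA buffer (pH 7.2) containing KCl, MgCl2, BSA and Tween-20. Reactions were initiated with ADP, 130 uM final. Kinase-Glo Plus luminescence was read after 45 min at RT.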
# Shiga inhibitor = blocks Shiga toxin action in Vero cells; inhibition, % at 38.7 µM; Vero cells, Shiga toxin protein synthesis inhibition reporter; AID 2315; 9.2% of 290,000 active; in the data active = inhibition mostly above about 28%, no sharp cut-off; inactive = mostly below about 43%
# LmPK inh = inhibitors of Leishmania mexicana pyruvate kinase; AID 1721; purified LmPK, Kinase-Glo ATP luminescence, 1 h; Q27686; Potency, µM (top dose mostly 57.5 µM), hits mostly inhibitors; 0.37% of 290,000 active
#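 qHTS format; LmPK 0.1 nM; substrates PEP 0.5 mM and ADP 0.1 mM. One-hour room-temperature incubation, then coupled luciferase luminescence; 0.5 nM enzyme wells mark activation.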
# Sm TGR inh = blocks Schistosoma mansoni thioredoxin glutathione reductase | Q962Y6 | Potency, µM (highest dose often 114 µM), most hits filed as inhibitors | AID 485364 | purified TGR, DTNB reduction, TNB absorbance 405 nm | 3% of 360,000 active; also: nearly all actives have a fitted effect of over 60% in size
#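 First, TGR (20 nM dispensed) and NADPH were mixed with compound. Second, a 15 min room-temperature incubation followed. Third, further NADPH and then DTNB were added to start the reaction. Finally, TNB absorbance was monitored kinetically.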
# Giardia FBPA inh-1 = blocks Giardia fructose-bisphosphate aldolase activity | AID 2451 | purified Giardia FBPA | Potency, µM (top dose mostly 59.6 µM), most hits filed as inhibitors | A8B2U2 | 0.71% of 290,000 active; also: nearly all actives have a fitted effect of over 55% in size
#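 Giardia FBPA (40 nM reagent) was preincubated 10 min at RT with compound (up to 57.5 uM final), then substrate plus GAPDH/TPI/NAD/arsenate coupling system with diaphorase/resazurin was added; resorufin fluorescence (525/598 nm) was read after 20 min.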
# Cycloheximide cs = counter-screen for Shiga toxin inhibitors: cycloheximide protein synthesis inhibition. cell reporter, cycloheximide protein synthesis inhibition counterscreen. max response, %. 12% of 300,000 active; in the data active = max response mostly above about 13%, no sharp cut-off; inactive = mostly below about 14%; also: read at 38.3 µM for the half of the compounds with a filed dose
# Giardia growth = inhibitors of Giardia lamblia growth | Potency, µM (top dose mostly 57.5 µM), actives largely listed as inhibitors | Giardia lamblia trophozoite growth inhibition | shares compounds with Giardia FBPA inh-1 | AID 2785 | 5% of 1,500 active;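 also: trophozoites exposed to compound for 48 h at 37 °C; nearly all actives have a fitted effect of over 70% in size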
# Mammal cell tox = toxic to mammalian cells in Giardia aldolase counter-screen; shares compounds with Giardia FBPA inh-1; mammalian cell viability counter-screen, qHTS; Potency, µM (top dose mostly 57.5 µM), actives largely listed as inhibitors; 4% of 1,500 active;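 also: Chinese hamster ovary cells used as mammalian cytotoxicity surrogate; viability measured as cellular ATP by luminescence; compound exposure lasted 48 h before reading; nearly all actives have a fitted effect of over 60% in size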
# Giardia FBPA inh-2 = confirmation of Giardia fructose-bisphosphate aldolase inhibitors; shares compounds with Giardia FBPA inh-1; purified Giardia aldolase enzyme activity, qHTS; Potency, µM (titrated, usually from 57.5 µM), actives largely listed as inhibitors; 5% of 1,500 active; AID 2787; also: nearly all actives have a fitted effect of over 45% in size
# Rabbit FBPA inh = selectivity test for Giardia aldolase inhibitors: rabbit aldolase | shares compounds with Giardia FBPA inh-1 | Rabbit muscle FBPA enzyme inhibition, selectivity counter-screen | Potency, µM (top dose mostly 57.5 µM), actives largely listed as inhibitors | 4% of 1,500 active | AID 2794; also: nearly all actives have a fitted effect of over 60% in size
# Target sequence (P00883 whole entry, looked up): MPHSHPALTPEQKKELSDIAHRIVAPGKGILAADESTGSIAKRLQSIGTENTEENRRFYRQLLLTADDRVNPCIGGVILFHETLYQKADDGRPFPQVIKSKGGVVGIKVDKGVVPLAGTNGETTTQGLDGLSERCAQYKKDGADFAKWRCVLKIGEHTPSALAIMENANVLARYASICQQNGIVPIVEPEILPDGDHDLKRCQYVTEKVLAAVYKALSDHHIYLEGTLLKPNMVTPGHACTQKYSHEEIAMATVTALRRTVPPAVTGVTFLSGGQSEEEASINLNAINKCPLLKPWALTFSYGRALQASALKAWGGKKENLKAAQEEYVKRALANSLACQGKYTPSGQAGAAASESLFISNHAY
# GAPDH counter = GAPDH inhibition flagged for Giardia aldolase hits; shares compounds with Giardia FBPA inh-1; GAPDH coupling enzyme counterscreen, biochemical, qHTS; Potency, µM (highest dose often 57.5 µM), actives largely listed as inhibitors; 6% of 1,500 active; AID 2795; also: nearly all actives have a fitted effect of over 55% in size
# Hits are given with their value; - = inactive; ? = inconclusive; . = no result shown; [ ] = remark or other dose. The entries come from a sample that favours hits as a whole. Unless noted, calls follow the shape of the dose curve; as a rule, active = well fitted curve in the direction sought with a large enough effect; inconclusive = small, poorly fitted or top-dose-only effect, or another doubt; inactive = no such curve, though single readings can be large; an effect the other way counts as inactive or inconclusive.
SMILES,Tb PYK inh,Shiga inhibitor,LmPK inh,Sm TGR inh,Giardia FBPA inh-1,Cycloheximide cs,Giardia growth,Mammal cell tox,Giardia FBPA inh-2,Rabbit FBPA inh,GAPDH counter
CCOC(=O)CC(NC(=O)c1cc2cc(OC)ccc2oc1=O)c1ccc(OC)cc1 (stereo not drawn),-,.,.,-,.,.,.,.,.,.,.
COc1ccc(NC(=O)c2cc(-c3ccccc3)on2)cc1OC,-,.,-,-,-,-,.,.,.,.,.
CN(C)CCNC(=O)CN1C(=O)COc2ccc(S(=O)(=O)N3CCCC3)cc21,-,.,.,-,.,.,.,.,.,.,.
Cc1n[nH]c(=O)nc1N/N=C/c1ccc(O)c([N+](=O)[O-])c1,-,-,?,-,18µM,-,14µM,-,-,-,-
Cc1cc(-n2c(C)cc(C(=O)CSc3nnnn3-c3ccccc3)c2C)no1,-,-,-,-,-,-,.,.,.,.,.
O=C(c1ccco1)N1CCN(C(=O)c2cc(Cl)nc3ccccc23)CC1,-,.,.,-,.,.,.,.,.,.,.
COc1cc(OC)c(NC(=O)c2c(C)oc3nc(C)nc(N4CCOCC4)c23)cc1Cl,-,.,.,-,.,.,.,.,.,.,.
CCn1nc(C)c(/C=N/NC(=O)Cn2nc(C)cc2C)c1C,-,-,-,-,-,-,.,.,.,.,.
CC(=O)Nc1ccc(-c2ccc(NC(C)=O)c(O)c2)cc1O,-,33,-,-,-,18,-,-,2.6µM,-,?
CCOC(=O)CSc1nc2cc(C(=O)N3CCC(C(N)=O)CC3)ccc2c(=O)n1C1CCCCC1,-,-,-,-,-,-,.,.,.,.,.
COc1cc(/C=N/Nc2nc(=O)[nH]nc2C)cc([N+](=O)[O-])c1O,-,57,-,-,20µM,25,?,-,-,-,-
CCC(C(=O)N1CCN(c2ccccc2)CC1)n1nc(C)c2sc3ccccc3c2c1=O (stereo not drawn),-,.,.,-,.,.,.,.,.,.,.
CCCCNC(=O)C[C@@H]1C[C@@]2(C(=O)OCC)CCCC=C2N(Cc2ccc3c(c2)OCO3)C1=O,-,.,.,.,.,.,.,.,.,.,.
Cc1nnc(N/N=C/c2ccc(-c3ccc(Br)cc3)o2)n1N,-,-,-,-,16µM,-,-,-,?,?,-
CCN(CC)S(=O)(=O)c1ccc(C(=O)Nc2nnc(COC)o2)cc1,-,-,-,-,18µM,-,-,-,-,-,-
COc1ccc(-c2nc3sc(CCNC(=O)c4ccc(C(C)(C)C)cc4)c(C)n3n2)cc1,-,.,.,-,.,.,.,.,.,.,.
O=c1nc(N/N=C/c2c[nH]c3ccccc23)cn[nH]1,-,45,-,-,18µM,40,-,-,-,-,-
C=CCNC(=S)NN=C1CCC(c2ccccc2)CC1 (stereo not drawn),-,-,-,-,7.9µM,-,-,?,-,-,-
O=[N+]([O-])c1cc2c(cc1Br)-c1ccccc1C2,-,.,.,.,.,.,.,.,.,.,.
O=C(N/N=C/c1ccccn1)C(=O)N1CCCCCC1,-,-,-,-,18µM,-,-,-,-,-,-
CCc1nc(C)ccc1OCC(=O)O,-,-,-,-,-,-,.,.,.,.,.
COc1ccc(OC)c(NC(=O)N2CCC3(CC2)Oc2ccccc2C(=O)N3Cc2ccccc2F)c1,-,.,.,-,.,.,.,.,.,.,.
COc1ccc(S(=O)(=O)NNC(N)=S)cc1,-,-,-,-,10µM,-,-,-,-,-,-
Cc1ccccc1-n1c(-c2ccc(=O)[nH]n2)n[nH]c1=S,?,-,?,-,6.3µM,-,-,-,-,-,-
Cc1cccc(C(=O)NC(=S)NNC(=O)c2ccccc2Cl)c1,-,-,-,-,?,-,-,-,-,-,-
O=C(NC(=S)Nc1ncccn1)c1ccc(F)cc1,-,70,-,-,6.3µM,49,?,-,-,-,-
